p53ts 32C kill – cytotoxicity in p53ts cells at permissive temperature; H1299-p53A138V at 32C, ATP luminescence viability, 24 h; Potency, µM (top dose mostly 46.1 µM), without a hit: at the top dose activity change, negative = cytotoxicity, most hits filed as cytotoxic; hit rate 0.93% among 130,000; AID 924;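 also: potency is read from the fitted curve at half-maximal effect; 0% = DMSO and -100% = full killing by reference compound; nearly all actives have a fitted effect of over 55% in size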
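Cells: H1299 p53ts (A138V), 600/well, pre-incubated 16–30 h at 37C. Cpd up to 46 uM, 24 h, 32C. Readout: ATPlite luminescence, 20 min RT. Normalization: DMSO vs tamoxifen 100 uM. AC50 by Hill equation.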
p53ts 39C kill – p53ts cell cytotoxicity, nonpermissive temperature; H1299-p53A138V viability at 39C, ATP luminescence, 24 h; Potency, µM (top dose mostly 46.1 µM), without a hit: at the top dose activity change, negative = cell killing, usual class: cytotoxic; hit rate 1.5% among 130,000; AID 902; also: potency is read from the fitted curve at half-maximal effect; % is scaled to controls: 0 for no effect and ±100 for the full control effect; nearly all actives have a fitted effect of over 55% in size
YjeE inh – inhibitors of E. coli YjeE (TsaE); purified YjeE enzyme, qHTS inhibition assay; hit rate 0.05% among 71,000; Potency, µM
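Purified YjeE (10 uM) with BODIPY Texas Red-labeled ADP probe (2 uM); compounds pin-transferred, 15 min at room temperature. Binding inhibition read as decreased fluorescence polarization; ADP titration as control.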
DNA Pol III inh – inhibitors of bacterial DNA polymerase III holoenzyme; reconstituted DNA polymerase III holoenzyme replication, biochemical; Potency, µM (series often up to 57.1 µM), without a hit: at the highest dose activity change, negative = inhibition; hit rate 0.25% among 71,000; also: potency is read from the fitted curve at half-maximal effect; % is scaled to controls: 0 for no effect and ±100 for the full control effect
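Reconstituted *E. coli* holoenzyme (0.35 nM Pol III, 1 nM beta, 154 nM SSB, 2 nM primase) was preincubated with compound for 15 min at RT. Synthesis on 1.4 nM ssM13Gori ran 35 min, then was stopped with PicoGreen/EDTA and read as dsDNA fluorescence.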
Tau filament bind – tau filament binding; Potency, µM (doses to about 57.1 µM), inactives show at the highest dose activity change, negative = inhibition; P10636; hit rate 2% among 71,000; recombinant tau filaments, thioflavin S fluorescence, 15 h; filaments grown with octadecylsulfate alongside compound;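 also: potency is read from the fitted curve at half-maximal effect; % is scaled to controls: 0 for no effect and ±100 for the full control effect; actives lower thioflavin S fluorescence by blocking filaments or displacing dye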
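Thioflavine S fluorescence (ex 450, em 510 nm) reports filaments formed from 1 uM human tau plus 30 uM ODS over 15 h at 37 C (10 mM HEPES pH 7.4, 100 mM NaCl, 5 mM DTT); compounds displacing dye or blocking filaments lower signal.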
ERK AVP inh – blocks ERK signaling stimulated by vasopressin. HEK293-V1b, vasopressin-stimulated pERK AlphaScreen. Potency, µM (titrated, usually from 57.5 µM), for inactives: top-dose activity, negative = inhibition, hits mostly inhibitors. hit rate 0.99% among 72,000; also: potency is read from the fitted curve at half-maximal effect; % is scaled to controls: 0 for no effect and ±100 for the full control effect; nearly all actives have a fitted effect of over 55% in size
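Phosphorylated ERK1/2 detected via AlphaScreen bead proximity in lysates of V1b-expressing HEK293 cells given 25 nM vasopressin for 5 min after 30 min compound exposure (37 °C). AC50 from Hill equation; basal DMSO 0%, vasopressin 100%.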
* marks the source's active call; other numbers are inactive results; i = inactive; ? = inconclusive; · = not tested or not shown; ! = a repeat was not active; [ ] = dose if it differs, or a comment. Shown are actives, neighbours in structure and some others; about 3.2% of the full set was active somewhere. Calls follow the shape of the dose curve; as a rule, active = well fitted curve in the direction sought with a large enough effect; inconclusive = small, poorly fitted or top-dose-only effect, or another doubt; inactive = no such curve, though single readings can be large; an effect the other way counts as inactive or inconclusive.

SMILES	p53ts 32C kill	p53ts 39C kill	YjeE inh	DNA Pol III inh	Tau filament bind	ERK AVP inh
C[C@@H]1Cc2cc3c(cc2C(c2ccc(N)cc2)=NN1)OCO3	4.7%	12.6%	i	-2.8%	39.8µM*	?
Cc1cccc(N2CCc3c2nc2ccccc2c3N)c1	-14.6%	-18.5%	i	-9.2%	10.1%	25.1µM*!
CC(C)[C@H](CO)Nc1nc(Nc2cccc(Cl)c2)c2ncn(C(C)C)c2n1	33.5%	-16.0%	i	-2.6%	-22.5%	?
COC(=O)[C@@H]1C[C@@H]1[C@@H](NP(=O)(c1ccccc1)c1ccccc1)c1ccccc1	·	·	i	13.6%	7.4%	·
COc1ccc(-c2cc(=O)c3cc(OCC(=O)OC(C)C)ccc3o2)cc1	3.16µM*	3.16µM*	·	·	·	·
CC1=CC(=O)c2c(O)cccc2C1=O	6.31µM*	10µM*	·	·	·	?
O=C(CN1CCN(c2ncccn2)CC1)N1CCN(C(c2ccccc2)c2ccccc2)CC1	37.3%	?	i	2.7%	20.6%	-23.6%
CC(=O)c1cccc(NC(=O)c2cccn(Cc3cccc(C)c3)c2=O)c1	-1.9%	8.0%	·	·	·	·
C[C@@]12C=CC(=O)C=C1CC[C@@H]1C2=CC[C@]2(C)[C@@H]1CC[C@H]2C(=O)CN1CCN(c2cc(N3CCCC3)nc(N3CCCC3)n2)CC1	2.2%	23.3%	?	-2.4%	6.31µM*	?
CN(C)c1ccc(N)cc1	-2.3%[1.84 µM]	31.6µM*	i	-8.2%	12.6µM*	?
CCCN1CCC[C@H](c2cccc(C#N)c2)C1	-8.6%	-7.2%	i	0.7%	5.1%	4.1%
CC(C)Nc1ccc(Nc2ccccc2)cc1	·	·	100µM*	-4.2%	15.8µM*	-7.3%
C=CCCN1C[C@@H]2C[C@H](C1)c1cccc(=O)n1C2	·	·	i	-0.3%	-14.0%	·
C=CCN1CCc2cccc3c2[C@@H]1Cc1ccc(O)c(O)c1-3	?	?	i	-6.7%	-26.1%	?
CO[C@H]1[C@H](O)[C@H](O[C@@H]2[C@H](Oc3cccc4c(O)c5c(=O)oc6ccc(C)c7c(=O)oc(c34)c5c67)O[C@@H](C)[C@H](O)[C@H]2O)O[C@@H](C)[C@@H]1O	-2.6%[9.22 µM]	-14.8%[9.22 µM]	i	3.16µM*	28.0%[11.4 µM]	0.5%[11.5 µM]
CC(C)(O)[C@H]1[C@H]2OC(=O)[C@@H]1[C@]1(O)C[C@H]3O[C@]34C(=O)O[C@H]2[C@]14C (tested in a mixture with another compound)	20.4%	12.9%	i	-5.4%	-7.3%	8.4%
COc1cc2c(cc1O)C[C@H]1c3c(cc(O)c(OC)c3-2)CCN1C	1.9%[20.6 µM]	23.5%[20.6 µM]	i	-5.3%	39.8µM*!	20.8%[25.7 µM]
CN(C)c1ccc(N=O)cc1	1.2%[1.84 µM]	?	i	-4.4%	-1.2%	?
CC(C)(C)c1ccc(C(=O)Nc2ccc3nc(SCC(=O)N4CCCC4)sc3c2)cc1	12.6µM*	3.16µM*	·	·	·	·
N[C@H](CCl)C(=O)O	12.9%	20.6%	i	-1.3%	5.2%	-16.1%
Fc1ccc(C(OCCN2CCN(CCCc3ccccc3)CC2)c2ccc(F)cc2)cc1	?	31.6µM*!	i	-1.0%	?	?
NC(N)=Nc1ccc2[nH]c3c(c2c1)C[C@]1(O)[C@@H]2Cc4ccc(O)c5c4[C@]1(CCN2CC1CC1)[C@H]3O5	12.6µM*	25.1µM*	i	-8.3%	58.1%	?
C=C1C/C(=C\C)C(=O)O[C@@H]2CCN3CC=C(COC(=O)[C@]1(C)O)[C@H]23	·	·	i	-6.3%	?	·
O=S(=O)(NCCO)c1cc[c]([Sb](=[O])([OH])[OH])cc1	14.2%[9.22 µM]	17.2%[9.22 µM]	i	-7.8%[11.4 µM]	-2.7%[11.4 µM]	0.8%[11.5 µM]
CCOc1ccc(NC(=O)CSc2oc(-c3ccccc3)nc2S(=O)(=O)c2ccc(Cl)cc2)cc1	?	2µM*	·	·	·	·

High-throughput results deposited in PubChem by National Center for Advancing Translational Sciences (NCATS).
